Data taken from PubChem BioAssay.

Test: adipocyte viability effects, profiling panel, cell-based, 3T3-L1 adipocytes, calcein-AM fluorescence, 48 h, basal (AID 1163)
Conditions: 3T3-L1 adipocytes viability, higher = more signal
Further: test concentration not given here.

Point of comparison: `CC(C)=CCN(C(=O)C#Cc1ccccc1)[C@H](CO)c1ccccc1`, z-score -0.522. Against it:
- CCCC=C(CCC)[C@@H](NC(=O)c1ccco1)c1ccc(C(=O)OC)cc1 — lower, -1.72
- CC(C)(C)OC(=O)CC[C@]1(C(N)=O)N=C(c2ccc(OCCCO)cc2)O[C@H]1c1ccccc1CN=[N+]=[N-] — higher, 0.434
- COc1ccc(NN2C(C(O)c3cc(C(F)(F)F)cc(C(F)(F)F)c3)C=CC3C(=O)N(C4CCCCC4)C(=O)C32)cc1 (configuration not stated) — lower, -0.826
- COc1ccc(CCNC(=O)[C@@]2(C)c3ccccc3C(=O)N(Cc3cc(C(F)(F)F)cc(C(F)(F)F)c3)[C@H]2c2ccc(CO)cc2)cc1 — higher, 1.28
- CC(C)C(=C=CC[C@@H](O)c1ccc(OCCO)cc1)CCO — higher, 0.721
- C=CCC(OC(C)=O)[C@@H]1[C@@H](N(Cc2cc3ccccc3o2)C(=O)c2ccc(-c3ccccc3)cc2)c2cc(OCCCO)ccc2N1C(=O)c1ccc2ccccc2n1 (some centres not stated) — higher, 0.242
- CC(C)c1ccc(NN2C(C(O)C(C)C)C=CC3C(=O)N(c4ccccc4)C(=O)C32)cc1 (configuration not stated) — higher, -0.0009
- CCCC[C@H]1OB(O)C[C@H]2C1=C(COC)C[C@H]1C(=O)C=CC(=O)[C@H]12 — higher, -0.0373
- COc1ccc([Si](C)(C)[C@H]2[C@H](CCn3cc([C@H](O)c4ccccc4)nn3)O[C@@]3(C(=O)N(c4ccccc4)c4ccccc43)[C@@H]2C)cc1 — higher, 0.885
- N#Cc1ccc(C(O)C2C=CC3C(=O)NC(=O)C3N2Nc2ccccn2)cc1 (configuration not stated) — higher, -0.239
- O=C1C2C=CC(C(O)c3cccs3)N(Nc3ccccc3)C2C(=O)N1c1ccccc1 (configuration not stated) — higher, 0.715
- CCCC[C@@H]1C[C@H]1[C@@H](NC(=O)Cc1ccccc1)c1ccc(Cl)cc1 — lower, -0.669
- O=C1C2C=CC(C(O)c3ccc([N+](=O)[O-])cc3)N(Nc3ccccc3)C2C(=O)N1c1ccccc1 (configuration not stated) — lower, -1.38
- O=C1C2C=CC(C(O)C(c3ccccc3)c3ccccc3)N(Nc3ccccc3)C2C(=O)N1c1ccccc1 (configuration not stated) — lower, -0.835
- CC(C)CNC(=O)[C@@]1(C)c2ccccc2C(=O)N(Cc2cc(F)cc(C(F)(F)F)c2)[C@H]1c1ccc(CO)cc1 — higher, 1.32
- Cc1c(NC(=O)/C(C#N)=C/c2ccc(Cl)cc2)c(=O)n(-c2ccccc2)n1C — higher, 0.22
- CN1C(=O)[C@]2(CCS(=O)(=O)c3ccccc3)N=C(c3ccc(OCCCO)cc3)O[C@@H]2c2ccccc21 — lower, -1.15
- COc1cccc(C[C@H]2C[C@@H](CO[Si](C(C)C)(C(C)C)C(C)C)N3C(=O)[C@@]4(C(C)=O)O[C@@]23[C@@H]2C(=O)N(C)C(=O)[C@@H]24)c1 — higher, 0.202
- CC(=O)n1cc(C(O)C2C=CC3C(=O)N(c4ccccc4)C(=O)C3N2Nc2ccccc2F)c2ccccc21 (configuration not stated) — higher, 0.23
- CC=CC(O)C1C=CC2C(=O)N(C)C(=O)C2N1NC(=O)OC(C)(C)C (configuration not stated) — lower, -0.604

Test: HepG2 cell viability effects, profiling panel, calcein-AM fluorescence, 48 h, basal (AID 1164)
Conditions: higher = more signal

Point of comparison: `CC(C)c1ccc(NN2C(C(O)C(C)C)C=CC3C(=O)N(c4ccccc4)C(=O)C32)cc1` (configuration not stated), z-score -0.463. Against it:
- CCCCC(=C=CC[C@@H](O)c1cccc(OCCO)c1)CCO — higher, 0.98
- C=CCOC(=O)[C@@H]1[C@H]2C(=O)O[C@H](c3ccccc3)[C@H](c3ccccc3)N2[C@H](c2ccc(OCCOC(=O)[C@H]3C[C@H]4C(=O)NCC(=O)N4[C@H]3c3ccc(O)cc3)cc2)[C@@]12C(=O)Nc1ccc(I)cc12 — higher, 0.273
- CN1C=C(C(=O)OCCS(C)(=O)=O)C(C(=O)OCCS(C)(=O)=O)=CC(CCCO)=CC1c1ccc(CN2CCCC2)cc1 (configuration not stated) — higher, 1.81
- COCCOC(=O)N1C(=O)[C@@]2(c3cc(C#CC4(O)CCCCCC4)ccc31)[C@H](C(=O)N1CCc3cc(OC)c(OC)cc3C1)[C@H]1C(=O)O[C@H](c3ccccc3)[C@H](c3ccccc3)N1[C@@H]2c1ccc(O)cc1 — higher, 0.582
- O=C1O[C@@H](c2ccccc2)[C@@H](c2ccccc2)N2[C@@H](c3ccc(OCCO)cc3)[C@]3(C(=O)Nc4ccc(C#CCCO)cc43)[C@@H](C(=O)Nc3nc4ccccc4s3)[C@H]12 — higher, -0.354
- COCCCNC(=O)[C@@H]1c2ccccc2C(=O)N(C2CCCCC2)[C@H]1c1ccc(CO)cc1 — higher, 1.05
- C=CC[C@]1(C(=O)NCc2ccccc2)COC(c2ccc(OCCCO)cc2)=N1 — lower, -2.51
- CN(C)CCCNC(=O)[C@@]1(Cc2ccccc2I)c2ccccc2C(=O)N(Cc2ccccc2)[C@H]1c1ccc(CO)cc1 — lower, -3.4
- COc1cccc(OC)c1C(=O)O[C@H]1[C@@H]2OC(=O)[C@H](Cc3cccc(Br)c3)C/C=C/C[C@@H](Cc3cccc(Br)c3)C(=O)O[C@H]2[C@@H](OC)O[C@@H]1CO — higher, -0.215
- [N-]=[N+]=NCc1ccccc1C[C@]1(C(=O)NCc2ccccc2)N=C(c2ccc(OCCCO)cc2)O[C@H]1c1ccccc1CN=[N+]=[N-] — lower, -0.955
- COCCOC(=O)N1C(=O)[C@@]2(c3cc(C#Cc4ccc(OC)cc4)ccc31)[C@H](c1ccc(OCCO)cc1)N1[C@H](c3ccccc3)[C@H](c3ccccc3)OC(=O)[C@H]1[C@@H]2C(=O)N1CCCCCCC1 — higher, 0.856
- Cc1ccc(S[C@]2(C(=O)NC3CC3)CC(=O)N(Cc3cc(C(F)(F)F)cc(C(F)(F)F)c3)[C@@H]2c2ccc(CO)cc2I)cc1 — higher, 0.311
- CC1(C)OC[C@@]23C=C(Br)[C@@H](C[C@H]12)[C@@]1(CO1)C3=O — higher, -0.0344
- CCOC(=O)C1=CC[C@@H](c2ccccc2)N(S(=O)(=O)c2ccc(C)cc2)[C@H]1C#N — higher, -0.139
- COc1ccccc1CN1C(=O)c2ccccc2[C@](Cc2ccccc2I)(C(=O)NCCCN(C)C)[C@@H]1c1ccc(CO)cc1 — lower, -5.12
- CCCC=C(CCC)[C@@H](NC(=O)c1ccco1)c1ccc(C(=O)OC)cc1 — lower, -5.68
- CC(C)(C)OC(=O)CC[C@]1(C(N)=O)N=C(c2ccc(OCCCO)cc2)O[C@H]1c1ccccc1CN=[N+]=[N-] — higher, 0.088
- COc1ccc(NN2C(C(O)c3cc(C(F)(F)F)cc(C(F)(F)F)c3)C=CC3C(=O)N(C4CCCCC4)C(=O)C32)cc1 (configuration not stated) — higher, 0.837
- COc1ccc(CCNC(=O)[C@@]2(C)c3ccccc3C(=O)N(Cc3cc(C(F)(F)F)cc(C(F)(F)F)c3)[C@H]2c2ccc(CO)cc2)cc1 — higher, -0.23
- CC(C)C(=C=CC[C@@H](O)c1ccc(OCCO)cc1)CCO — higher, -0.164
- C=CCC(OC(C)=O)[C@@H]1[C@@H](N(Cc2cc3ccccc3o2)C(=O)c2ccc(-c3ccccc3)cc2)c2cc(OCCCO)ccc2N1C(=O)c1ccc2ccccc2n1 (some centres not stated) — higher, 1.43
- CCCC[C@H]1OB(O)C[C@H]2C1=C(COC)C[C@H]1C(=O)C=CC(=O)[C@H]12 — higher, -0.0926
- COc1ccc([Si](C)(C)[C@H]2[C@H](CCn3cc([C@H](O)c4ccccc4)nn3)O[C@@]3(C(=O)N(c4ccccc4)c4ccccc43)[C@@H]2C)cc1 — lower, -1.31
- N#Cc1ccc(C(O)C2C=CC3C(=O)NC(=O)C3N2Nc2ccccn2)cc1 (configuration not stated) — higher, 1.43
- O=C1C2C=CC(C(O)c3cccs3)N(Nc3ccccc3)C2C(=O)N1c1ccccc1 (configuration not stated) — higher, -0.379
- CC(C)=CCN(C(=O)C#Cc1ccccc1)[C@H](CO)c1ccccc1 — lower, -5.06
- CCCC[C@@H]1C[C@H]1[C@@H](NC(=O)Cc1ccccc1)c1ccc(Cl)cc1 — lower, -1.9
- O=C1C2C=CC(C(O)c3ccc([N+](=O)[O-])cc3)N(Nc3ccccc3)C2C(=O)N1c1ccccc1 (configuration not stated) — higher, 0.761
- O=C1C2C=CC(C(O)C(c3ccccc3)c3ccccc3)N(Nc3ccccc3)C2C(=O)N1c1ccccc1 (configuration not stated) — higher, 1.82
- CC(C)CNC(=O)[C@@]1(C)c2ccccc2C(=O)N(Cc2cc(F)cc(C(F)(F)F)c2)[C@H]1c1ccc(CO)cc1 — lower, -0.49
- Cc1c(NC(=O)/C(C#N)=C/c2ccc(Cl)cc2)c(=O)n(-c2ccccc2)n1C — higher, 0.115
- CN1C(=O)[C@]2(CCS(=O)(=O)c3ccccc3)N=C(c3ccc(OCCCO)cc3)O[C@@H]2c2ccccc21 — higher, 0.881
- COc1cccc(C[C@H]2C[C@@H](CO[Si](C(C)C)(C(C)C)C(C)C)N3C(=O)[C@@]4(C(C)=O)O[C@@]23[C@@H]2C(=O)N(C)C(=O)[C@@H]24)c1 — higher, -0.342
- CC(=O)n1cc(C(O)C2C=CC3C(=O)N(c4ccccc4)C(=O)C3N2Nc2ccccc2F)c2ccccc21 (configuration not stated) — lower, -0.798
- CC=CC(O)C1C=CC2C(=O)N(C)C(=O)C2N1NC(=O)OC(C)(C)C (configuration not stated) — higher, -0.39
